Screens as filed in PubChem BioAssay.
AHR act: activators of human aryl hydrocarbon receptor. P35869. AHR-responsive luciferase reporter cells, luminescence. activation, % at 5 µM. 2.5% of 320,000 active; in the data active = activation above about 47%;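 note: 0% = vehicle wells and 100% = reference agonist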
hcDAF12 agonist: activators of H. contortus DAF-12 nuclear receptor; HEK293 hcDAF-12 lit1-tk-luc reporter, luminescence; 0% DMSO, 100% Δ7-dafachronic acid; activation, % at 6.8 µM; 1.4% of 370,000 active;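 active = activation above the mean of all tested compounds plus 3 SD, cut at about 5.5% in these data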;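 note: 100% = response to 3 µM Δ7-dafachronic acid high control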
DAX1 inh-1: inhibitors of human orphan nuclear receptor DAX1 (NR0B1) | P51843 | HEK293 Gal4-DAX1 luciferase reporter, luminescence | inhibition, % at 6.75 µM | 0.99% of 340,000 active | AID 504766;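 active = inhibition above the mean over all tested compounds plus 3 SD, cut at about 4.2% in these data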;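 note: 0% = DAX1-transfected cells with DMSO and 100% = empty-vector control cells with DMSO; inhibition shows as a rise in luminescence from relieved DAX1 repression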
Target sequence (P51843 207-470 limits assumed): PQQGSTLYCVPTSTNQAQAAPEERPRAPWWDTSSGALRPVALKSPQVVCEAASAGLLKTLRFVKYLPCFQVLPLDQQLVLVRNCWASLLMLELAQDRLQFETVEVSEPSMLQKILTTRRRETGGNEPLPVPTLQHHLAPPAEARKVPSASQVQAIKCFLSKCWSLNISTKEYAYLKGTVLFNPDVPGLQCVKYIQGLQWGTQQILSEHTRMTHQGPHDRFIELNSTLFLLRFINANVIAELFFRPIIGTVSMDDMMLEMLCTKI
hgDAF12 agonist: activates the H. glycines DAF-12 receptor ligand-binding domain; HEK293 GAL4-hgDAF12 UAS-luciferase reporter, agonist luminescence; normalized to butyrate control; AID 687014; 1.8% of 370,000 active; activation, % at 6.8 µM;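 active = activation above a cutoff set at the mean of all screened compounds plus 3 SD, cut at about 10% in these data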;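 note: 0% = DMSO wells and 100% = sodium butyrate wells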
ssDAF12 agonist: activators of S. stercoralis DAF-12 nuclear receptor; activation, % at 6.8 µM; AID 652126; HEK293 ssDAF-12/GRIP1 lit1-tk-luc reporter, luminescence; % of 3 µM dafachronic acid response; 1% of 370,000 active;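 active = activation above the mean over all tested compounds plus 3 SD, cut at about 0.9% in these data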;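 note: 0% = DMSO-only wells and 100% = 3 µM delta7-dafachronic acid wells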
DAX1 inh-2: DAX1 (NR0B1) inhibition, primary screen; HEK293T StAR-luciferase reporter, SF-1/DAX-1 repression relief; inhibition, % at 6.8 µM; 1.1% of 370,000 active;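 active = inhibition above the mean over all tested compounds plus 3 SD, cut at about 3.6% in these data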;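 note: 0% = DAX-1 cells with DMSO and 100% = cells lacking DAX-1 with DMSO; higher inhibition means more luminescence from relief of DAX-1 repression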
* marks the source's active call; other numbers are inactive results; x = no result shown. In the library only some 5.7% were active in any assay of this set; here they are far more common.

SMILES	AHR act	hcDAF12 agonist	DAX1 inh-1	hgDAF12 agonist	ssDAF12 agonist	DAX1 inh-2
COc1cc(/C=N/Nc2snc(SC)c2C#N)cc(OC)c1OC	2	-1	-3	-3	-2	-1
O=C(/C=C(\Nc1cccc(Cl)c1)c1ccccc1)c1ccccc1	x	0	x	7	0	3.7*
NC(=O)c1ccccc1OC1CCC1	0	1	x	-1	-1	1
Cc1nc2c(C)cccn2c1/C(O)=C1\C(=O)C(=O)N(CCN(C)C)C1c1ccccc1 (configuration not stated)	0	-2	5.8*	-1	1.0*	0
COCc1c(C#N)c(NCCc2ccccc2)nc(C)c1[N+](=O)[O-]	78*	5	0	0	0	0
CCc1nc2ccc(C(=O)N3CCN(C(=O)c4ccco4)CC3)cn2c1N(CC)CCOC	x	-1	x	3	-1	1
C[C@@H]1CN([C@@H](C)CO)C(=O)CCCn2nncc2CO[C@H]1CN(C)C(=O)Nc1ccc(N2CCN(C)CC2)cc1	x	0	x	-1	-1	0
CSc1nc(C)cc(Oc2ccc(=O)[nH]n2)n1	0	0	5.8*	-3	-1	0
O=C1/C(=C/c2ccsc2)N2CCC1CC2	-1	-1	1	2	0	0
COc1ccccc1/C=C/C(=O)NC(=S)N1CCN(C)CC1	x	0	3	0	-2	3.9*
COc1ccc(OC)c(CNS(=O)(=O)c2ccccc2Br)c1	x	-1	x	1	-1	0
C/C(=N\NC(=O)c1nn(C)cc1Br)c1ccncc1	3	1	7.6*	10	-1	2
FC(F)(F)c1ccc(-n2cnc3ccccc32)nc1	65*	2	1	3	-1	0
O=c1ccc(-c2ccc(S(=O)(=O)Nc3ccc(F)cc3)o2)n[nH]1	3	0	1	0	-2	2
O=C(N/N=C/c1cccnc1)c1cccc(NC(=O)c2cccc(Br)c2)c1	76*	-2	-2	3	-1	0
O=C(CN1C(=O)c2ccccc2C1=O)NC1CCS(=O)(=O)C1 (configuration not stated)	x	-1	0	2	-1	2
O=C(O)c1cccc(Cn2c(Cl)c(/C=N/NC(=O)c3ccc(O)cc3)sc2=O)c1	3	0	4.6*	-4	-1	0
c1csc(-c2noc(COc3ccc4c(c3)CCCC4)n2)c1	5	3	4	12*	0	4.0*
Oc1c(C=C2N=c3ccccc3=N2)sc(=S)n1C1CCCC1	59*	0	0	7	-1	0
C=CCC(=O)NC(C)c1cnn(-c2ccccc2C)c1C (configuration not stated)	3	3	1	2	1.0*	-1
CCCCC(=O)Nc1nnc(CCOC)s1	0	0	0	0	-1	0
COC(=O)c1cccc2c([N+](=O)[O-])c(NC(C)=O)cc(C(=O)OC)c12	x	0	x	4	-1	0
Cc1csc(NC(=O)CSC2=NS(=O)(=O)c3cc(F)ccc3N2)n1	6	0	0	-1	-1	0
COc1ccc(N2CCN(C(=O)CN(c3cccc(OC)c3)S(=O)(=O)c3ccccc3)CC2)cc1	3	-2	1	-4	-1	0
O=C(CN1CCN(c2ccccc2)CC1)Nc1cccc([N+](=O)[O-])c1	5	-2	0	0	-2	1
SMILES	AHR act	hcDAF12 agonist	DAX1 inh-1	hgDAF12 agonist	ssDAF12 agonist	DAX1 inh-2
O=C(NCCN1CCOCC1)c1cc(-c2ccc(Br)cc2)on1	8	0	1	0	-1	0
O=C(CSc1nncs1)NC(=O)Nc1ccc2c(c1)OCCO2	11	2	3	12*	-1	2
CC1CCN(C(=O)c2cc(-c3ccc4c(c3)OCO4)on2)CC1	-4	4	1	12*	0	2
Cc1cc(O)c(NC(=O)c2ccc(Br)o2)cc1C	38	5.8*	0	13*	2.1*	1
Cc1ccc(N=Nc2c(C)[nH][nH]c2=O)c(C)c1	48*	1	0	6	-1	0
CCCNC(=O)C1(C)CCCN(C(=O)c2ccc(C)c(F)c2)C1 (configuration not stated)	x	-1	x	0	-1	0
CCN(CC)C(=O)c1ccc(-c2nnc(OC)c3ccccc23)cc1	1	-3	1	-3	-2	0
NC(=O)c1c(NC(=O)Cn2nc(C(=O)O)c3ccccc3c2=O)sc2c1CCC2	3	0	0	6	-2	0
O=C(O)c1ccc(N/N=C/c2c[nH]c3ccccc23)cc1	-4	5.8*	-5	0	0	0
